High-throughput results (PubChem)
SMARCA2 activ = activators of SMARCA2 function | hit rate 1% among 370,000 | activation, % at 9.1 µM | MG213 cells, MMTV-luciferase reporter, dexamethasone, overnight | AID 652017; in the data active = activation above about 7.8%
Gli-Sufu block = antagonists of Gli-Sufu signaling; Sufu-KO-LIGHT fibroblasts, Gli luciferase reporter luminescence; hit rate 0.74% among 340,000; inhibition, % at 5 µM;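 active = inhibition above about 55%, limit read from the data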
697 NFkB inh = lowers PMA/ionomycin-induced NF-kB signal in 697 B cells | 697 B-cell NF-kB luciferase reporter, 16 h | inhibition, % at 4 µM | hit rate 0.33% among 330,000; in the data active = inhibition above about 35%
esBAF inh = inhibitors of esBAF chromatin remodeling in mouse ES cells | Bmi1-luciferase knock-in reporter, 24 h; 100% = twice the neutral-well signal | reporter increase, % at 12.5 µM | hit rate 2% among 350,000 | AID 602393; in the data active = activation above about 40%; inconclusive = no clear call, values can overlap the other calls;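 also: a rise in the Bmi1 reporter signal indicates esBAF inhibition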
Jurkat NFkB inh = inhibitors of the PMA/ionomycin-induced NF-kB reporter in Jurkat cells; PMA/ionomycin-induced NF-kB luciferase reporter, luminescence; hit rate 0.53% among 330,000; inhibition, % at 4 µM; AID 435003; in the data active = inhibition above about 50%
SMARCA2 conf = confirmation of SMARCA2 (BRM) function activators | activation, % at 9.1 µM | MG213 cells, MMTV-luciferase with dexamethasone, luminescence, overnight; MG213 cells expressing E1A, Rb sequestered; DMSO wells 0%, reference activator 100% | hit rate 30% among 3,500 | shares compounds with SMARCA2 activ;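 active = activation above its plate's cutoff, the mean activation of tested wells plus 3 SD, cut at about 7.9% in these data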
VP16 Luc act = counter-screen for SMARCA2 activators: GAL4-VP16 luciferase reporter activation. hit rate 41% among 3,500. HEK293 GAL4-VP16 pG5luc reporter, luciferase luminescence; scaled: DMSO wells 0%, SAHA wells 100%. shares compounds with SMARCA2 activ. activation, % at 9.1 µM;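 active = activation above the solvent-only control well mean plus 3 SD, averaged across control plates, cut at about 5.2% in these data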
A number is an active result; – = inactive; ? = inconclusive; · = no result shown; ! = not active in a repeat. In the library only some 3.3% were active in any assay of this set; here they are far more common.

SMILES	SMARCA2 activ	Gli-Sufu block	697 NFkB inh	esBAF inh	Jurkat NFkB inh	SMARCA2 conf	VP16 Luc act
COc1ccc2nc3cc(Cl)ccc3c(Nc3cc(C(C)C)c(O)cc3C)c2c1	–	–	–	–	–	·	·
COc1ccc(OCCC(=O)OCC(=O)NCc2ccccc2)cc1	9.8	–	–	·	–	–	–
O=C(NCCc1c[nH]c2ccccc12)c1ccc2c(c1)OCO2	9.7	–	–	–	–	13	8.1
COCC(=O)Nc1ccc2c(c1)OC[C@H](C)N(C(=O)c1cccnc1)C[C@@H](C)[C@@H](OC)CN(C)C2=O	·	·	·	–	·	·	·
COc1ccccc1/C=C/C(=O)Nc1ccc2c(c1)CCC2	8.9	–	–	·	–	–	14
C[C@@H]1CCCCO[C@H](CN(C)C(=O)Nc2cccc3ccccc23)[C@H](C)CN([C@@H](C)CO)C(=O)c2cc(NC(=O)Cc3ccccc3)ccc2O1	·	·	·	–	·	·	·
COc1ccc(COCC(O)CN2CCc3ccccc3C2)cc1OC (configuration not stated)	8.8	–	–	–	–	–	–
C[C@@H]1CCCCO[C@H](CN(C)C(=O)CCCN(C)C)[C@H](C)CN([C@@H](C)CO)C(=O)c2cc(NC(=O)Nc3ccc4c(c3)OCO4)ccc2O1	·	·	·	–	·	·	·
CCCC#Cc1ccc2c(c1)O[C@@H](CN(C)C(=O)NC(C)C)[C@H](C)CN([C@H](C)CO)S2(=O)=O	·	·	·	–	·	·	·
COc1ccccc1CC(=O)NC1CC1	–	·	–	–	–	·	·
COc1ccc(C(=O)N/N=C/c2ccc(OC)c(COc3c(F)c(F)cc(F)c3F)c2)cc1	–	–	–	–	–	·	·
Cc1ccc(NC(=S)Nc2cc(C)on2)cc1	8.6	–	–	–	–	–	13
CO[C@@H]1CN(C)C(=O)c2ccc(NS(=O)(=O)c3ccc(Cl)cc3)cc2OC[C@H](C)N(C)C[C@H]1C	·	·	·	–	·	·	·
c1ccc2c(c1)[nH]c1c(N3CCC4(CC3)OCCO4)ncnc12	·	–	–	–	–	·	·
c1ccc(C[n+]2ccc3ccccc3c2)cc1	–	–	–	·	–	·	·
O=C(Nc1ccc(NC(=O)c2cccs2)cc1Cl)c1ccco1	–	–	–	·	–	·	·
COc1cccc(C(=O)Nc2ccc(F)c(F)c2F)c1	9.0	–	–	·	–	–	7.9
CO[C@H]1CN(C)C(=O)c2ccc(NC(=O)C3CC3)cc2OC[C@@H](C)N(CCC(F)(F)F)C[C@@H]1C	·	·	·	–	·	·	·
CCCNC(=O)N1C[C@@H](O)COC[C@H]2O[C@@H](CC(=O)N[C@@H]3CCN(Cc4ccccc4)C3)CC[C@@H]21	·	·	·	–	·	·	·
Cc1cccc2nc(-c3ccco3)c(Nc3ccc4c(c3)OCCO4)n12	10	–	–	–	–	–	–
C[C@H](CO)N1C[C@H](C)[C@@H](CN(C)C(=O)Nc2cccc3ccccc23)OCCCC[C@H](C)Oc2ccc(NC(=O)Nc3ccc(C(F)(F)F)cc3)cc2C1=O	·	·	·	–	·	·	·
Cc1ccc(OCC(=O)NCc2ccc3c(c2)OCO3)c([N+](=O)[O-])n1	–	–	–	–	–	·	·
COc1ccc(C(=O)NCC2(c3ccc(OC)c(OC)c3)CCCC2)cc1OC	8.9	·	·	–	·	–	–
O=C1C(=NO)CCCc2ccccc21	–	–	·	–	·	·	·
CC[C@H](C)C(=O)O[C@H]1C[C@@H](C)C=C2C=C[C@H](C)[C@H](CC[C@@H]3C[C@@H](O)CC(=O)O3)[C@H]21	8.2!	–	–	–	–	–	–
SMILES	SMARCA2 activ	Gli-Sufu block	697 NFkB inh	esBAF inh	Jurkat NFkB inh	SMARCA2 conf	VP16 Luc act
COc1ccc(NC(=O)c2ccc(C)cc2)c(OC)c1	14	–	–	·	–	–	6.8
C[C@@H]1CN([C@H](C)CO)C(=O)Cc2cc(NC(=O)Cn3cnnn3)ccc2O[C@@H]1CN(C)Cc1ccc(Oc2ccccc2)cc1	·	·	·	–	·	·	·
COc1cc2c(cc1NC(=O)c1ccccc1F)CCCC2	9.3	–	–	·	–	–	7.6
COc1ccc(CNc2nc3ccccc3n2C)c(O)c1	8.1	–	–	–	–	9.3	7.3
O=C(Nc1ccccc1Cl)c1ccn[nH]1	8.2	·	–	51.9	–	–	–
Cc1noc(C)c1NC(=O)N[C@@H]1CC[C@H](CCNC(=O)C2CCOCC2)O[C@@H]1CO	·	·	·	–	·	·	·
Cn1nccc1C(=O)N1CCN(c2ccccc2Cl)CC1	8.0	–	–	–	–	–	–
Cn1c(=O)c2c(nc(SCCN3CCOCC3)n2Cc2ccccc2Cl)n(C)c1=O	–	–	–	–	–	·	·
c1ccc(-c2nc3nc4ccccc4nc3n2Cc2ccco2)cc1	8.0	–	–	·	–	–	14
CCOC(=O)Cc1nc(N2CCN(C(=O)C3CCCO3)CC2)c2c(C)c(C(=O)OCC)sc2n1 (configuration not stated)	11	·	·	·	·	–	–
CC(C)Oc1ccc(C2CC(=O)N(c3ccc(C(=O)O)cc3)C2=O)cc1 (configuration not stated)	–	–	–	–	–	·	·
Cn1cnc(S(=O)(=O)N2CC[C@@H]3[C@H]2c2cc(-c4ccccc4F)ccc2N[C@@H]3CO)c1	·	·	·	–	·	·	·
CCc1ccc(C(=O)Nc2cccc(-c3nn[nH]n3)c2)s1	9.2	–	–	–	–	–	–
COc1ccccc1/C=C/c1nc2ccccc2c(=O)o1	10	–	·	–	·	–	12
COc1ccc(S(=O)(=O)N2CCOCC2)cc1NC(=O)CCNC(=O)c1ccc(Cl)cc1	8.1	–	–	–	–	–	–
C[C@@H]1CN([C@H](C)CO)C(=O)c2cc(NC(=O)c3ccncc3)ccc2O[C@@H]1CN(C)Cc1ccc(C(=O)O)cc1	·	·	·	–	·	·	·
Oc1ccc(Br)cc1C=Nc1ccc(Cl)cc1	–	–	–	·	–	·	·
CN(c1cccc(NC(=O)c2ccc(N(C)S(=O)(=O)c3ccccc3)cc2)c1)S(C)(=O)=O	–	–	–	·	–	·	·
C[C@@H]1CN([C@@H](C)CO)C(=O)c2cc(NS(=O)(=O)c3cccs3)ccc2O[C@@H](C)CCCCO[C@H]1CN(C)C(=O)c1ccccc1	·	·	·	–	·	·	·
COc1ccc(S(=O)(=O)N(C)C[C@H]2OCCCC[C@@H](C)Oc3ccc(N(C)C)cc3C(=O)N([C@H](C)CO)C[C@H]2C)cc1	·	·	·	–	·	·	·
N#C[C@@H]1[C@@H](c2ccc(C3=CCCC3)cc2)[C@H](CO)N1c1nc(-c2ccccc2)cs1	·	·	·	–	·	·	·
Cn1c(C(=O)N2CCN(Cc3ccccc3)CC2)cc2c(=O)n(C)c3ccccc3c21	8.9	–	–	–	–	–	–
Cn1c(C2=C(O)CN(Cc3ccccc3)C2=N)nc2ccccc21	8.6	–	–	·	–	–	–
O=C(CN1CCOCC1)N1CCCCN2[C@H](C1)[C@H](c1ccc(C#Cc3ccccc3F)cc1)[C@@H]2CO	·	·	·	–	·	·	·
Fc1cccc(Cl)c1CSc1nnc2ccccn12	8.6	–	–	·	–	–	–
CN(CC1CCCN(CCc2cccc(C(F)(F)F)c2)C1)C(=O)c1ccco1 (configuration not stated)	11.3	–	–	–	–	–	–
Nn1c(SCc2ccccc2)nc2ccccc21	12	–	–	54	–	8.8	14
O=C(Nc1nc(=O)c2ccccc2s1)c1ccc(F)cc1	19	–	–	51	–	8.1	8.0
